Reference: PubChem BioAssay AID687001 (Broad Institute, 2013)
Measured potencies and affinities stand elsewhere.

Target: Protein S100-A4 (Homo sapiens) (UniProt P26447)
Assay: human S100A4 peptide interaction inhibition curves – biochemical, fluorescence polarization, cherry-picked hits, dose response (AID 687001);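 note: 0% = DMSO neutral control wells and -100% = TFP positive control wells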
Settings: FP, S100A4/TAMRA-myosin IIA peptide binding; series mostly up to 11 µM; activity change, negative = inhibition: at the top concentration;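 active = signal-lowering compounds whose fitted half-maximal concentration is at or below twice the top tested dose in every run; inconclusive = runs disagree, flat 30 to 70% inhibition, or poor curve fit; inactive = the rest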

Protein S100-A4 (Homo sapiens), sequence (P26447 whole entry, looked up): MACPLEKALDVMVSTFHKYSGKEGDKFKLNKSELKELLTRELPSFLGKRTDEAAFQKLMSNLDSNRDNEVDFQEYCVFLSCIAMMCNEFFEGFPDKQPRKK

Activity change, negative = inhibition, inactive:
O=C(C[C@H]1C=C[C@H](NC(=O)c2ccc(F)cc2)[C@H](CO)O1)NCc1ccncn1 0.371%
CC(NC(=O)COc1ccc(Br)cc1)C(=O)O (centres undefined) -4.84%
Cc1nn(-c2ccccc2)c(N)c1N=O 1.54%
Nc1cc(-c2ccncc2)c[nH]c1=O -2.72%
C[C@@H]1CN([C@H](C)CO)S(=O)(=O)c2ccc(C#CCN(C)C)cc2O[C@@H]1CN(C)CC1CC1 5.41%
CNC[C@@H]1OCCCC[C@H](C)Oc2ccc(NS(C)(=O)=O)cc2C(=O)N([C@@H](C)CO)C[C@@H]1C 3.23%
CN1C(=O)c2cc(NC(=O)C3CCC3)ccc2OC[C@@H]2O[C@@H](CC(=O)NCc3ccccc3F)CC[C@@H]21 2.16%
C#CCOCCOCCOCCNc1nc(N2CCN(C(=O)[C@H]([C@@H](C)CC)n3cc(CCCCN)nn3)CC2)nc(N2CCN(C(=O)[C@H](C)n3cc(CCC(=O)O)nn3)CC2)n1 -4.18%
CCOC(=O)C1(C)CCCN1C(=O)c1ccc(C(F)(F)F)nc1C (centres undefined) -3.53%
C[C@@H]1CN([C@@H](C)CO)C(=O)c2cc(NC(=O)CCC(F)(F)F)ccc2O[C@@H]1CN(C)C(=O)Nc1ccc(F)cc1 0.783%
Fc1ccc(Nc2nc(N3CCOCC3)nc(N3CCOCC3)n2)cc1 -2.81%
O=C(O)c1ccc2c(c1)C(=O)N(c1cccc3ccccc13)C2=O -4.76%
COc1ccc(OCC(=O)N2CCCC2=O)c([N+](=O)[O-])c1 5.77%
CCOC(=O)[C@]12CCCC=C1N(Cc1ccccc1)C(=O)[C@H](CC(=O)NCCCN1CCCC1=O)C2 0.767%
Cc1cc(C(=O)Nc2ccncc2)c2ccccc2n1 0.023%
CC1Sc2ccc(S(=O)(=O)N3CCC(C(=O)NCCc4ccccc4)CC3)cc2NC1=O (centres undefined) 4.52%
CCCc1cc(=O)[nH]c(SCC(=O)N2CCc3ccccc32)n1 -4.51%
O=C(C[C@H]1CC[C@@H]2[C@H](COC[C@@H](O)CN2C(=O)Cc2ccccc2)O1)NC1CCCC1 17.1% [at 10 µM]
CCc1ccc(C(=O)NNC(=O)c2cccc(N3C(=O)CCC3=O)c2)cc1 1.21%
O=C(OCc1ccccc1)/C(=C/c1ccccc1Cl)NC(=O)c1ccco1 1.77%
CCc1cccc(C)c1NC(=O)COC(=O)C1CC(=O)N(CCc2ccc(OC)c(OC)c2)C1 (centres undefined) -4.85%
COc1ccc(-n2ncc3c2CC(C)(C)CC3NC(=O)CCc2c(C)nn(C)c2C)cc1 (centres undefined) -0.643%
COc1ccc(C(=O)CC(=O)C(=O)Nc2c(C)cccc2C)cc1 -2.44%
CC1CCN(C(=O)c2[nH]cnc2C(=O)N[C@@H](C)C(=O)OCc2ccccc2)CC1 -3.45%
O=C(NCCC1=CCCCC1)c1ccc(Cl)c(S(=O)(=O)N2CCCCC2)c1 -0.676%
COC(=O)C(c1ccccc1)C(CC(=O)c1ccccc1)c1ccccc1 (centres undefined) -2.72%
COC(=O)c1ccc2c(=O)n(CCN3CCOCC3)c(SCC(=O)Nc3ccccc3Cl)nc2c1 -4.05%
C[C@@H]1CN([C@H](C)CO)C(=O)Cc2cc(NS(=O)(=O)c3ccccc3)ccc2O[C@@H]1CN(C)Cc1ccccc1 1.23%
Cc1ccc(CN2C(=O)CSCC2(C)C(=O)Nc2c(C)cccc2C)cc1 (centres undefined) 2.37%
CCc1ccc(NC(=O)C(C)OC(=O)c2ccc(NS(=O)(=O)c3ccc(C)c([N+](=O)[O-])c3)cc2)cc1 (centres undefined) 15.1%
CC(=O)N1[C@H](C(=O)N[C@H](C)c2ccccc2)[C@@H](CO)[C@@H]2Cn3c(cccc3=O)[C@@H]21 -1.68%
CC(=O)Cc1cc2cc([N+](=O)[O-])ccc2oc1=O -1.55%
COc1cc(NS(=O)(=O)c2ccc(NC(=O)c3ccc([N+](=O)[O-])cc3)cc2)ncn1 24.8%
CC(NC(=O)COC(=O)c1cc([N+](=O)[O-])ccc1N1CCOCC1)c1ccc(F)cc1 (centres undefined) 7.4%
COc1ccc(NC(=O)CN(C)C(=O)c2ccc(N3CCCC3)c([N+](=O)[O-])c2)cc1 0.18%
NC(=O)NC(Cc1ccccc1)C(=O)NCCCSc1ccccc1 (centres undefined) -2.69%
CCC(=O)N1C[C@H](O)COC[C@H]2O[C@H](CC(=O)NCc3cc(F)cc(F)c3)CC[C@@H]21 16.2%
CO[C@H]1CN(C)C(=O)c2cc(NC(=O)C3CC3)ccc2OC[C@H](C)N(C(=O)CN(C)C)C[C@H]1C -1.28%
O=c1[nH][nH]c(=O)c2nc(Nc3ccccc3)ncc12 -0.695%
